# Measured values taken from PubChem BioAssay AID651871 (Sanford-Burnham Center for Chemical Genomics, 2012).
# System: HL-1
# Assay: cardiomyocyte survival under oxidative or metabolic stress – cell-based, panel, H9c2 and HL-1, ATP luminescence, set 2, SAR follow-up (AID 651871);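 note: cells exposed to stressor for 2 h before ATP readout; reference of the scale not given here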
# Conditions: H9c2/HL-1 cardiomyocytes, 2-deoxyglucose stress, with 2-deoxyglucose, run 2, at 19.8 µM (top of the series)
structure (smiles),measurement,value
COc1ccc2c(c1OC)C(=O)N1c3ccccc3C(=O)N(Cc3cccc(Cl)c3Cl)C21 (stereo unspecified),activity (protection/inhibition),23.7%
